Test results as given in PubChem BioAssay AID1863 (Southern Research Specialized Biocontainment Screening …, 2009).
Out of some 300,000 compounds screened, about 480 (0.16%) were called active.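 How the source made its calls: active means inhibition over 29.93%, a cutoff 3 SD above the screen mean, later confirmed by dose response; inconclusive means inhibition over 29.93% but no dose response follow-up; inactive means inhibition at most 29.93% or unconfirmed.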 A selection follows. Results with a measured potency or affinity are listed apart.

Test: PhoP-dependent GFP reporter repression – Salmonella Typhimurium, primary screen (AID 1863);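 further: 0% = low Mg2+ inducing control and 100% = high Mg2+ repressing control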
Details: S. Typhimurium PhoP-regulated promoter GFP reporter, 4 h; at 50 µM; stronger effect = higher value

inhibition, inactive:
CN1CCc2c(sc3nc(NCCO)n(-c4cccc(Cl)c4)c(=O)c23)C1 -3.53%, CC(Oc1ccccc1)C(=O)N=C1SC2CS(=O)(=O)CC2N1c1ccc(F)cc1 (configuration not stated) -3.91%, O=S(=O)(Nc1nc2ccccc2nc1NCC1CCCO1)c1ccc(F)cc1 (configuration not stated) 6.59%, Cc1cc2ncn(/N=C/c3ccc([N+](=O)[O-])s3)c2cc1C -6.99%, Cc1cccc(C)c1NC(=O)CNCC(=O)Nc1c(C)cccc1C 0.56%, O=C(O)c1cccc(NC(=O)c2ccc3c(c2)C(=O)N(CC2CCCO2)C3=O)c1 (configuration not stated) -1.15%, Cc1cc(Cl)ccc1NC(=O)CCC(=O)N/N=C/c1cc([N+](=O)[O-])ccc1O 12.1%, O=C(CSc1nc2ccccc2s1)NCc1cc([N+](=O)[O-])ccc1O -4.94%, O=[N+]([O-])c1ccc(/C=N/Nc2ccccn2)cc1 4.65%, O=C(CSc1nc2ccccc2s1)N/N=C/c1ccccc1C(=O)O -5.31%, Cc1ccc(C)c(NC(=O)CCC(=O)N/N=C/c2cc([N+](=O)[O-])ccc2O)c1 8.86%, O=[N+]([O-])c1cccc(/C=N/Nc2ccccn2)c1 -2.55%, O=C(CSc1ccccn1)N/N=C/c1cccc([N+](=O)[O-])c1 0.8%, COc1cc([N+](=O)[O-])cc(/C=N/NC(=O)CSc2ccccn2)c1O 24.8%, O=C1CCc2cc(NS(=O)(=O)c3ccccc3)cc3c2N1CCC3 3.44%, CCOC(=O)C1(Cc2ccc(Cl)cc2)CCN(C2CCC2)CC1 -6.48%, CC(C)c1nc(SCC(=O)Nc2cccc(S(N)(=O)=O)c2)n[nH]1 -17.9%, COc1ccc(CC(=O)Nc2nc(-c3ccccc3)c(C(C)=O)s2)cc1OC 5.08%, COc1ccc(S(=O)(=O)N2CCC(C(=O)NCCCc3ccccc3)CC2)cc1 -11.5%, NC(N)=NC(=S)Nc1ccc(Cl)cc1 -3.56%, CC(C)N=C(N)N=C(N)Nc1ccc(Cl)cc1 -0.65%, O=C(NCc1ccccc1)c1cncc(Br)c1 3.01%, CC1CCC2(CC1)NC(=O)N(CC(=O)c1cn(CCC#N)c3ccccc13)C2=O (configuration not stated) -10.8%, Cc1cc(C)n2nc(C(=O)OCC(=O)c3c[nH]c4ccccc34)nc2n1 10.2%, COc1ccc(CNC(=O)CSc2nnc(NC(=O)C3CC3)s2)cc1 -0.4%, Oc1ccccc1/C=N/Nc1nccnc1Cl 25.1%, Oc1ccccc1/C=N/Nc1ncc(Br)cn1 -2.93%, Oc1ccc(/C=N/Nc2nccnc2Cl)cc1 5.13%, Oc1c(Cl)cc(Cl)cc1/C=N/Nc1ncc(Br)cn1 6.58%, Cc1ccccc1-n1c(SCC(=O)N/N=C/c2sccc2C)nc2ccccc2c1=O -15.1%, Cc1nn2c(-c3ccc(S(=O)(=O)N4CCN(C)CC4)o3)nnc2c2ccccc12 1.51%, Cc1cc2c(cc(C(=O)NCc3cccnc3)n2Cc2ccc(Cl)cc2)o1 13%, COc1ccc(N2CCOCC2)c(NC(=O)c2cccnc2)c1 0.01%, CCN(Cc1cn2cccnc2n1)C1CCCCC1 -4.78%, Cc1nc2ccc(Cl)cc2nc1C -3.83%, Cc1nc(N)nc(Cl)c1Cc1ccc(Cl)cc1 2.03%, O=[N+]([O-])c1cc2c(cc1CN1CCN(c3ccc(F)cc3)CC1)OCO2 -3.23%, CCOc1ccc(-c2nc(S(=O)(=O)c3ccccc3)c(NC)o2)cc1 -1.53%, COCCCNC(=O)CCCN1C(=O)c2cccnc2Sc2ccccc21 -9.37%, COc1ccc(N2CCN(c3nc4c(C)cccn4c(=O)c3/C=C(\C#N)C(N)=O)CC2)cc1 0.07%, COc1cc(Cl)ccc1OCc1cc(C(=O)N2CCC(N(C)C)C2)no1 (configuration not stated) 4.49%, Oc1c(CN2CCCCC2)cc(Br)c2cccnc12 -2.58%, CN1CCN(Cc2cc(COCc3ccccc3)c3cccnc3c2O)CC1 21%, O=[N+]([O-])c1cc(CN2CCN(c3ccccc3)CC2)c(O)c2ncccc12 14%, O=C(Oc1c(CN2CCOCC2)cc(Cl)c2cccnc12)c1ccccc1Cl 13.4%, COCc1cc(CN2CCCC2)c(O)c2ncccc12 0.6%, O=[N+]([O-])c1cccc2c(N3CCOCC3)ccnc12 -2.73%, O=C(COC(=O)c1cc[n+]([O-])cc1)Nc1c(Cl)cccc1C(F)(F)F 0.58%, Cc1occc1-c1nnc(SCCNCCO)o1 -0.93%, CCn1ccnc1[C@@H]1C[C@H]2CN(Cc3cccc(Cl)c3)C(=O)[C@]23CCCN13 3.68%, CCN1C(=O)CSc2ccc(C(=O)NCc3ccc(OC)cc3)cc21 -1.69%, COc1ccc(S(=O)(=O)NN=C2CCCC2)cc1 1.9%, O=C(c1oc(=O)c2ccccc2c1-c1ccccc1)N1CCC(O)CC1 18.1%, CCOc1ccccc1N1CCN(CC(=O)Nc2ncc(C)s2)CC1 -2.9%, Oc1cccc(C=NCc2ccccc2)c1 4.18%, O=C(Cc1ccccc1)N/N=C/c1cc(Br)cc(Br)c1O -8.98%, Oc1c(Br)cc(Br)cc1C=NCc1ccc(F)cc1 10.4%, Oc1cccc(/C=N/N=C/c2cccc(O)c2O)c1O 16.2%, CCOc1ccccc1N(CC(=O)N/N=C(\C)c1cccc(Br)c1)S(C)(=O)=O -0.46%, CC(C)C[C@H](NC(=O)c1[nH]cnc1C(=O)N[C@H](C)c1ccccc1)C(=O)OC(C)(C)C -2.19%, CCCCCCCCOC(=O)C[N+](C)(C)C/C=C(/C)Cl 2.02%, CCCCCCCCCCCCOC(=O)C[N+](C)(C)C 0.96%, Cc1cc(C(=O)NCCN2CCOCC2)ccc1[N+](=O)[O-] -2.2%, Cc1nc(N)c(Cc2ccccc2F)c(N)n1 2.15%, Nc1nc(-c2ccccn2)nc(N)c1Cc1ccc(Cl)cc1Cl 3.01%, COc1ccc(C(=O)NCC(=O)N2CCN(c3ccccc3)CC2)cc1 -3.55%, COCc1c(C(=O)N/N=C/c2ccc(C)o2)nnn1-c1nonc1N 4.95%, COc1cccc(CC(=O)Nc2nc(-c3cccnc3)cs2)c1 -6.4%, Cc1ccc(N2C(=O)CC(NNc3nc4ccccc4s3)C2=O)cc1 (configuration not stated) 7.17%, Cc1ccc(Nc2cc(C)nn2-c2nc(C)cc(C)n2)cc1 14.5%, Cc1cc(=O)[nH]c(-n2nc(C)cc2C)n1 -11.6%, Cc1ccc(S(=O)(=O)N2CCN(Cc3ccccc3)CC2)cc1 -4.43%, Cc1cc(C)c2ccc(NN)nc2c1O 0%, Cc1cc(C)c2ccc(C(=O)O)nc2c1O -7.66%, CCn1c(C)nnc1SCC(=O)Nc1ccc(N2CCOCC2)cc1 10%, O=C(COc1ccccc1[N+](=O)[O-])N1CCC(Cc2ccccc2)CC1 4.09%, Cc1nnc(N/N=C/C(C)c2ccccc2)[nH]c1=O (configuration not stated) -2.09%, Cc1nnc(N/N=C/c2c[nH]c3ccccc23)[nH]c1=O 7.38%, S=C(Nc1ccccc1Cl)N(Cc1ccccc1)Cc1cccnc1 4.33%, O=C(CSc1ccc(-c2ccccn2)nn1)N1CCc2ccccc21 -3.41%, O=C(C[n+]1cc(-c2ccccc2)n2c1CCC2)Nc1nc(-c2ccc(F)cc2)cs1 11.3%, Cc1ccc(NC(=O)C[n+]2cc(-c3ccc(C)cc3)n3c2CCC3)cc1 -9.5%, Cc1ccc(-c2csc(NC(=O)C[n+]3cc(-c4ccccc4)n4c3CCC4)n2)cc1 -8.54%, O=C(C[n+]1cc(-c2ccc(F)cc2)n2c1CCC2)Nc1nc(-c2ccc(F)cc2)cs1 20.4%, Cc1ccc(-c2c[n+](CC(=O)Nc3nc(-c4ccccc4)cs3)c3n2CCC3)cc1 -7.93%, Cc1ccc(NC(=O)C[n+]2cc(-c3ccccc3)n3c2CCC3)cc1 -4.1%, O=C(c1cc2ccc([N+](=O)[O-])cc2oc1=O)N1CCOCC1 -3.48%, O=C(COc1ccc(S(=O)(=O)N2CCCCC2)cc1)Nc1ccccc1F -6.38%, O=C(c1ccc(N2CCN(C3CC(=O)N(Cc4cccs4)C3=O)CC2)cc1)c1cccnc1 (configuration not stated) 4.02%, O=C(O)c1ccn2c(C(=O)c3ccccc3)c(-c3ccccc3)cc2c1 -13.9%, CCn1cc(C(=O)NCC2CCCO2)c(=O)c2cc(F)c(N3CCN(C)CC3)cc21 (configuration not stated) 0.68%, C[C@H]1COc2c(N3CCN(C)CC3)c(F)cc3c(=O)c(C(=O)O)cn1c23 -9.45%, CN1CCN(c2c(F)cc3c(=O)c(C(=O)O)cn(CCF)c3c2F)CC1 -2.24%, C[C@H]1COc2c(C3(N)CC3)c(F)cc3c(=O)c(C(=O)O)cn1c23 -7.84%, CCOc1ccc(C(=O)Nc2ccc(S(=O)(=O)N3CCN(C)CC3)cc2)cc1 8.02%, Cc1cc(C)c(NC(=O)c2cc(S(=O)(=O)N3CCOCC3)ccc2F)c(C)c1 -1.33%, CCOc1ccc(C(=O)Nc2ccc(N3CCN(C)CC3)cc2)cc1 -7.33%
